Reference: PubChem BioAssay AID504465 (National Center for Advancing Translational Sciences (NCATS), 2011)
The whole screen tested about 2,100 compounds, of which about 210 (10%) were called active. About 53% were inconclusive and are not listed. Some of the results follow. A number with no mark means an inactive call. The call rests on the fitted dose curve; in most records, active means well fitted inhibition curve with a large enough effect; inconclusive means small, poorly fitted or top-dose-only effect, or effect the other way; inactive means no such curve, though single readings can be large or run the other way.

Experiment: IN Cell qHTS Assay for Inhibitors of the mTORC1 Signaling Pathway in MEF (Tsc2-/-, p53-/-) Cells: Sytravon; further: nearly all actives have a fitted effect of over 60% in size
Settings: phospho-rpS6 immunofluorescence, 24 h; series mostly up to 38.3 µM; activity, negative = inhibition: at the top concentration
Description: NIH Molecular Libraries Probe Production Centers Network [MLPCN] NIH Chemical Genomics Center [NCGC] MLPCN Grant: NS059428-01 Assay Submitter (PI): Blenis, John; Hoffman, Greg; Harvard University NCGC Assay Overview: Thee mammalian target of rapamycin (mTOR) is an intracellular serine/threonine kinase Aberrant regulation of mTOR signaling plays a causative role in a number of human diseases, including cancer, benign tumors such as lymphangioleiomyomatosis (LAM) and Tuberous Sclerosis Complex (TSC), and metabolic diseases such as diabetes and obesity. This project aims to identify inhibitors of ribosomal protein S6 (rpS6) phosphorylation. The phosphorylation of rpS6 is a key event downstream of mTOR activation. The assay uses a phospho-specific antibody of phospho-rpS6 to detect inhibitors of mTOR activation. Mutations in the Tsc1 and Tsc2 genes are the underlying genetic lesions responsible for TSC, causing constitutive activation of the mTORC1 pathway and leading to profound effects on cell metabolism. Aberrant metabolism in cancer has recently received significant attention as a target to develop therapeutic agents in the treatment of cancer1. As Tsc2-/- cells have lost the ability to respond to energy and growth factor deprivation, these cells are unable to properly down regulate cellular biosynthetic processes in response to metabolic stress, and are thus extremely sensitive to glucose deprivation-induced death.2 A central goal of this project is to explore the unique cell survival and metabolic properties of cells with Tsc1 or Tsc2 by screening for compounds that selectively target the Tsc2-/- MEFs by screening both Tsc2-/- and WT MEF cell lines. We hope to better understand these aspects of TSC physiology in order to exploit them for therapeutic benefit.
NCGC IN Cell Assay Protocol: For quantitative high throughput analysis of mTORC1 signaling, we developed a cell-based assay for immuno-fluorescence based detection of rpS6 phosphorylation on the Acumen Explorer that will be used a platform for the primary small molecule screen. Mouse embryonic fibroblasts (MEFs) are cultured in 1536-well plates using DMEM + 10% FBS. Twenty-four hrs after plating, test compounds (solubilized in DMSO) are delivered and incubated with the cells for 24 hrs at 37 degree Celsius. Following the incubation, media with compound is aspirated and the cells are fixed in 4% paraformaldehyde (PFA) containing PBS + 0.2% TX-100. Next, PFA is aspirated, cells are washed two times with PBS plus 0.2% TX-100 and the cells are blocked for 1 hr at room temperature (blocking buffer: LiCOR Blocking Buffer plus 0.2% TX-100). This is followed by aspiration and staining with Alexa-488 conjugated-phospho-rpS6 Ser235/236 antibody for 2 hours at room temperature (Cell Signaling Technology # 4803, 1:50 dilution in blocking buffer). Cells are washed two times with PBS plus 0.2% TX-100, and stained with 10 uM propidium iodide (PI) for 20-25 minutes for cell number measurement (1:500 dilution of Hoescht staining is also added for IN Cell imaging). Active wells which are selected (based on Acumen results) are imaged on the IN Cell 1000 (GE Healthcare) using the D360/40X and HQ480/40X excitation filters for the Hoechst and Alexa-488 cytoplasmic stains, respectively. The fluorescence emission filters used were HQ460/40M and HQ535/50M for the Hoechst and Alexa-488 cytoplasmic stains, respectively. The normalized phospho-S6 staining is calculated as the ratio of […] for the single concentration rapamycin control (7.5 nM) and DMSO columns. […] Inhibition of the pathway is defined based on the normalized phospho-S6 intensity in rapamycin treated cells. Each treatment is reported as the % positive cells in the well, where thresholds are defined by selecting wells with the highest and lowest signal and differentiating between the % non-active and % active populations. […]
Potency means the concentration at half of the fitted maximal effect.

In order of falling “activity, negative = inhibition” value:
1. Cc1ccccc1Nc1c(-c2ccc(Cl)s2)nc2cccc(C)n12  15.5%
2. CC1CCCCN1CCCNC(=O)c1cc(Sc2cccc(Cl)c2)nc2ccccc12 (stereo not drawn)  6.25%
3. CCOc1ccc(CNC(=O)CCCc2cn(C)c3ccccc23)cc1OC  6.25%
4. Cn1ncc2c(NCc3cccc(Cl)c3)ncnc21  6.25%
5. CCCS(=O)(=O)N1CC(=O)N(c2ccccc2F)C(C)(C(=O)NC2CCCCCC2)C1 (stereo not drawn)  1.49%
6. Cc1ccc(NC(=O)C2CCCN(S(=O)(=O)c3ccc4c(c3)CCCC(=O)N4)C2)cc1Cl (stereo not drawn)  1.08%
7. COc1ccc(NC(=O)c2cc3c(=O)n(Cc4ccco4)ccc3nc2C)cc1  0.892%
8. Cc1ccc(-c2nc3scc(CCNC(=O)c4cccc(Br)c4)n3n2)cc1  0%
9. Cc1ccc(NC(=O)Cn2c(=O)c(CNc3ccccc3)cc3cc4c(cc32)OCCO4)cc1  0%
10. COc1cccc(C2=CC(c3cc(Br)ccc3F)n3nnnc3N2)c1 (stereo not drawn)  0%
11. COc1ccc(Nc2cc(C(=O)NCCCN(C)Cc3ccccc3)c3ccccc3n2)cc1  0%
12. CCOC(=O)c1cc(-c2ccccc2)n(CCC(=O)Nc2ccc(C(F)(F)F)cc2)c1C  0%
13. CCOC(=O)c1cc(-c2ccccc2)n(-c2cccc(C(=O)N(C)c3ccc(C)cc3)c2)c1C  0%
14. CC(CNC(=O)c1ccc2nc(CCc3ccccc3)oc2c1)c1ccccc1 (stereo not drawn)  -0.769%
15. CCOC(=O)Cn1c(=O)n(C2CCCCC2)c2nc(-c3cccc(C)c3)nc(C(N)=O)c21  -0.928%
16. CCOC(=O)c1c(C)oc2ncnc(Nc3cc(Cl)ccc3OC)c12  -1.76%
17. COc1ccc(OC)c(NC(=O)Cn2c(=O)n(Cc3ccccc3)c(=O)c3ccccc32)c1  -2.9%
18. CCC1CCCCN1CCCNC(=O)c1c(C)oc2ncn(CC(C)C)c(=O)c12 (stereo not drawn)  -3.66%
19. Fc1ccc(C(NCCc2ccccc2)c2nnc(-c3ccccc3Cl)o2)cc1 (stereo not drawn)  -3.75%
20. Clc1cccc(CSc2ccc(-c3cccs3)nn2)c1  -10%
21. O=C(NCCCc1nc2ccccc2n1Cc1ccc(Cl)cc1)c1ccco1  -10.8%
22. COc1ccc(Cn2c(C(=O)O)c(CNCc3ccccc3F)c3ccc(OC)cc32)cc1  -12.4%
23. Cc1cccc(C)c1Nc1c(-c2ccsc2)nc2cccc(C)n12  -13%
24. COc1cc2cc(CNc3ccc(C)cc3)c(=O)n(CC(=O)Nc3ccc(F)cc3F)c2cc1OC  -16.6%
25. N#Cc1ccccc1S(=O)(=O)N1CCC(Oc2ccc(-n3cnnn3)cc2)CC1  -17.1%
26. CCCNC(=O)C1CCN(Cc2cc3ccccc3n2Cc2ccccc2)CC1  -17.9%
27. Cc1cccc(Cn2c(CNC(=O)c3ccccc3)nc3ccccc32)c1  -18.5%
28. Cc1c(C(=O)OC2CCC(C)CC2)[nH]c2c1C(=O)CC(c1ccc(F)cc1)C2 (stereo not drawn)  -18.9%
29. O=C(NCC1CCN(Cc2ccccc2Cl)CC1)c1cc2ccc3cccnc3c2[nH]1  -19.1%
30. Cc1ccccc1CSCCNC(=O)C1CCN(S(=O)(=O)Cc2ccccc2)CC1  -21.6%
31. COc1cc(C2CC(=O)c3c([nH]c(C(=O)OC4CCCCC4)c3C)C2)cc(OC)c1OC (stereo not drawn)  -21.9%
32. O=C(Nc1ccc(C(F)(F)F)cc1)C1CCCN(S(=O)(=O)c2cccc3cccnc23)C1 (stereo not drawn)  -23.6%
33. COc1ccc(Cn2c(C(=O)O)c(CNCCc3ccco3)c3ccc(OC)cc32)cc1  -26.7%
34. Cc1ccc(Cn2c(=O)n(CCCCC(=O)NCc3ccccc3Cl)c(=O)c3ccccc32)cc1  -34.5%
35. O=C(NCCc1ccccc1Cl)c1ccc2c(=O)n(-c3ccccc3)c(=O)[nH]c2c1  -43.6%
36. COc1ccc(OC)c(NC2=C(c3ccccc3)C(=O)c3ccccc32)c1  -54.5%

For `CC(C)CCNC(=O)c1cccc(Nc2nc3ccccc3n3nnnc23)c1`, the Potency was 4.14 µM (active).
With `CCCS(=O)(=O)c1c(S(=O)(=O)CCC)c2cc(C(C)(C)C)ccn2c1C(=O)c1ccc(OC)c(OC)c1` the Potency was 0.147 µM (active).
For `COc1ccc(OCc2nc3c4c(-c5ccccc5)c(-c5ccccc5)oc4ncn3n2)cc1`, the Potency was 4.14 µM (active).
With `Cc1ccc(NCc2cc3cc4c(cc3n(CC(=O)Nc3ccc(C)cc3)c2=O)OCCO4)cc1` the Potency was 4.65 µM (active).
For `CCC1CCCCN1CCCNC(=O)c1cc2c(Cl)nc3ccccc3c2s1` (stereo not drawn), the Potency was 14.7 µM (active).
For `CN(CCCNC(=O)c1cc2c(Cl)nc3ccccc3c2s1)Cc1ccccc1`, the Potency was 18.5 µM (active).
In the case of `CCOc1ccc(C2CC(=O)c3c([nH]c(C(=O)OCc4ccccc4)c3C)C2)cc1` (stereo not drawn), the Potency is reported as 16.5 µM (active).
For `Cc1ccccc1Cn1c(CN2CCC(C(=O)NCCN(C)C)CC2)cc2ccccc21`, the Potency was 11.7 µM (active).
In the case of `CCOC(=O)c1cc(-c2ccc(C)cc2)n(CC(=O)Nc2ccccc2F)c1C`, the Potency is reported as 14.7 µM (active).
For `COc1ccc(NC(=O)Cn2c(=O)n(Cc3ccco3)c(=O)c3cc(OC)c(OC)cc32)cc1`, the Potency was 14.7 µM (active).
For `COc1ccc(-n2c(=O)c3ccc(C(=O)NCc4ccc(C)cc4)cc3n(CC(=O)Nc3ccc(F)cc3)c2=O)cc1`, the Potency was 14.7 µM (active).
For `COc1ccc(NC(=O)c2ccc3c(c2)c(C)c(C)n3Cc2ccc(F)cc2)cc1`, the Potency was 10.4 µM (active).
